# “And” between values parts separate entries of the source, which are not always exact repeats. Identical values can stand only once. In all, about 16,000 compounds went through this assay and about 5,100 (32%) were called active. About 25% were inconclusive and are not listed. The call rests on the fitted dose curve; in most records, active means well fitted curve in the direction sought with a large enough effect; inconclusive means small, poorly fitted or top-dose-only effect, or effect the other way; inactive means no such curve, though single readings can be large or run the other way. The list shows a part of the results.
# Molecular target: Cytochrome P450 3A4 (Homo sapiens) (UniProt P08684)
# Test: Cytochrome panel assay with activity outcomes
# Conditions: recombinant CYP, pro-luciferin dealkylation, luminescence, p450-cyp3a4; series mostly up to 57.1 µM; activity, negative = inhibition: at the top concentration
# On the % scale 0 is the no-effect control and ±100 the full control effect.
# Sequence of Cytochrome P450 3A4 (Homo sapiens) (P08684 whole entry, looked up): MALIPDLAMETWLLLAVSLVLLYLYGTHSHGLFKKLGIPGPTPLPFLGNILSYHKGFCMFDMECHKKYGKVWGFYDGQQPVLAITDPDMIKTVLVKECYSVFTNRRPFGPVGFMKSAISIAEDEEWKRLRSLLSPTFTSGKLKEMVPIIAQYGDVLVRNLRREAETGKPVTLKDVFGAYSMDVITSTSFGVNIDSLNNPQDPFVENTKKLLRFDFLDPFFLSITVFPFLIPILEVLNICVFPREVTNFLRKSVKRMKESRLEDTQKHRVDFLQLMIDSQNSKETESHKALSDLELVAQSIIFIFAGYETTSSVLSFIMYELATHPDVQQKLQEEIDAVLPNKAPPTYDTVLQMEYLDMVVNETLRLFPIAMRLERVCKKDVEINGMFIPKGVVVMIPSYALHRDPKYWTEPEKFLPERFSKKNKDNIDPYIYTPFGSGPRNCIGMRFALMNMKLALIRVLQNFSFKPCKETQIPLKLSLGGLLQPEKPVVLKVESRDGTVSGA
SMILES,"activity, negative = inhibition",AC50
CO[C@@H]1COC(=O)[C@H](COCc2ccccc2)NC(=O)C/C=C\[C@@H](C)[C@H](OC)COC(=O)[C@H](COCc2ccccc2)NC(=O)C/C=C\[C@H]1C,-6.81% [at 11.4 µM] (inactive),–
CC(=O)c1ccc(N2CCC(c3cc(-c4ccc(Cl)cc4Cl)n[nH]3)CC2)c([N+](=O)[O-])c1,–,12.6 µM (active)
O=C(c1ccc(COc2ccc(F)cc2)o1)n1cccn1,-13.5% (inactive),–
COC(=O)c1ccc(Cl)c(NC(=O)c2ccc(-c3ccccc3)cc2)c1,0.213% [at 2.29 µM] (inactive),–
Cc1ccc(SCN2CCCCC2)cc1 (tested in a mixture with another compound),-20% [at 11.4 µM] (inactive),–
COC(=O)C1=C(C)NC(C)=C([N+](=O)[O-])[C@@H]1c1ccccc1C(F)(F)F,–,12.6 µM (active)
O=C1C[C@@H](O)[C@@H](O)[C@H]2[C@@H]3C(=O)N(Cc4ccccc4)C(=O)[C@@H]3CC[C@H]12,-12.1% [at 11.4 µM] (inactive) and -10.8% [at 11.4 µM] (inactive),–
O=C(O)c1ccccc1/C=N\N=C1c2ccccc2-c2ccccc21,-13.2% [at 11.4 µM] (inactive),–
CCc1nnc(NC(=O)C2Cc3ccccc3CN2S(=O)(=O)c2ccc(C)cc2)s1 (stereo not drawn),–,6.31 µM (active)
Nc1ccc(N=Nc2c(S(=O)(=O)O)cc3ccccc3c2S(=O)(=O)O)cc1,5.34% [at 11.4 µM] (inactive),–
O=C(O)CCC(=O)CCC(=O)c1ccccc1,-7.58% (inactive),–
COC(=O)c1cc2n(n1)CCN(Cc1ccccc1F)C2=O,17.9% [at 2.29 µM] (inactive),–
Cc1cccc(OCCCCCn2ccnc2)c1,–,0.562 µM (active)
Cc1ccc(C(C(=O)NC2CCCCC2)N(CC2CCCO2)C(=O)CNC(=O)c2cccs2)cc1 (stereo not drawn),–,4.47 µM (active)
CC(C)C(O)(C(C)C)C(C)C,-4.9% [at 11.4 µM] (inactive),–
O=C1c2ccccc2NC(c2ccc(Cl)cc2Cl)N1O (stereo not drawn),–,inactive
O=C(O)/C=C\c1c2ccc(=O)c(O)c-2oc2c(O)c(O)ccc12,-22.7% [at 11.4 µM] (inactive),–
CCC(C)N1C(=O)S/C(=C/c2ccc(Sc3nc4ccccc4[nH]3)o2)C1=O (stereo not drawn),–,1.12 µM (active)
O=C(N/N=C/c1ccc(Cl)cc1Cl)Nc1ccccc1,-14% (inactive),–
Cc1cnc(CNc2ncnc3ccc(-c4ccccc4C)cc23)cn1,–,3.98 µM (active)
CCCC[C@H](CC)CN1CN(C[C@@H](CC)CCCC)CC(C)(N)C1,-17.4% [at 25.6 µM] (inactive),–

SMILES,"activity, negative = inhibition",AC50
O=S(=O)(c1ccccc1)c1cnn2c(C(F)(F)F)cc(-c3ccccc3)nc12,14.2% (inactive),–
Cc1ccc(/C=C/C(=O)N2CC(C)CC(C)C2)o1 (stereo not drawn),9.56% (inactive),–
COC(=O)N1CCC2(CCN(Cc3ccccc3OC)CC2)CC1,-11.5% (inactive),–
COc1ccc(-n2c(=O)c(C)nc3cnc(Nc4ccccc4)nc32)cc1,–,12.6 µM (active)
O=c1[nH][nH]c(C(F)(F)F)c1C=Nc1ccccc1,-5.01% (inactive),–
O=C(c1cc(C(F)(F)F)cc(C(F)(F)F)c1)N1CCC[C@@]2(CCN(c3ccccn3)C2)C1,–,3.98 µM (active)
CC(=O)Nc1ccc(C(=O)NNC(=O)CCc2ccccc2)cc1,4.97% (inactive),–
CC(=O)OC[C@H]1O[C@@H](ON=C(C)C)[C@H](OC(C)=O)[C@@H](OC(C)=O)[C@H]1OC(C)=O,-17.9% [at 11.4 µM] (inactive),–
CCCCCCCCn1cc(C(C)=O)c(=O)[nH]c1=O,-12.5% [at 2.29 µM] (inactive),–
COCCCNC(=O)C1C2C=CC3(CN(Cc4ccc(C)cc4)C(=O)C13)O2 (stereo not drawn),–,7.94 µM (active)
COC(=O)N1CCC2(CCN(Cc3cc(C(F)(F)F)cc(C(F)(F)F)c3)CC2)CC1,-24.3% (inactive),–
CCN1C(=O)[C@H]2[C@@H]3[C@H](O)[C@H](O)CC(=O)[C@H]3CC[C@H]2C1=O,-13.1% [at 11.4 µM] (inactive) and -13% [at 11.4 µM] (inactive),–
Cn1c(=O)c2c(nc(N/N=C\c3ccccc3C(=O)O)n2C)n(C)c1=O,5.51% [at 11.4 µM] (inactive),–
COc1cc(-c2nnc(SCC3(c4ccc(Br)cc4)OCCO3)o2)cc(OC)c1OC,–,12.6 µM (active)
O=[N+]([O-])c1ccc(Cl)c(/C=N/N2CCN(Cc3ccccc3)CC2)c1,-22.6% (inactive),–
COCCn1c(=O)c(-c2cccc(C#N)c2)nc2cnc(N3CCOCC3)nc21,-1.34% (inactive),–
O=S(=O)(Nc1ccc(Cc2ccncc2)cc1)c1ccc(Br)cc1,–,0.355 µM (active)
CCC(CC)C(=O)Nc1c2cnn(-c3ccccc3)c2nc(=O)n1-c1ccccc1,-11.9% (inactive),–
COc1ccc(C(=O)N2CCC3(CCN(Cc4ccccc4OC)CC3)CC2)cc1,-0.0167% (inactive),–
CC(C)(C=O)Cc1cc(C(C)(C)C)c(O)c(C(C)(C)C)c1,–,12.6 µM (active)
NS(=O)(=O)c1ccc(CCNC(=O)C2CCCN2C(=O)OCc2ccccc2)cc1 (stereo not drawn),–,12.6 µM (active)

SMILES,"activity, negative = inhibition",AC50
COCCCNC(=O)C1CCC(=O)N1Cc1ccccc1Cl (stereo not drawn),-20.1% [at 11.4 µM] (inactive),–
CCCCC(=O)Nc1sc2c(c1C(=O)OCC)CCC(C=O)=C2Cl,–,15.8 µM (active)
N#Cc1ccc(CN2CC[C@@]3(CCCN(C(=O)c4cc(C(F)(F)F)cc(C(F)(F)F)c4)C3)C2)cc1,–,5.01 µM (active)
CN(C)c1ncnc2ccc(-c3cccnc3)cc12,–,1 µM (active)
CS(=O)(=O)N1CCC2(CC1)CN(c1cccc(-c3ccccc3)c1)C2,-29.8% (inactive),–
O=C1Nc2ccc(F)cc2C12SCCS2,-8.71% (inactive),–
O=C(O)c1sc2cc(C(F)(F)F)cnc2c1-c1ccccc1,-2.07% (inactive),–
N#CCCn1c(=O)cnc2cnc(N3CCNCC3)nc21,-21% (inactive),–
CN(C)C(=O)/N=N\C(=O)N(C)C,-6.3% (inactive),–
O=C(c1cccc(F)c1)N1CCC2(CCCN(C(c3ccccc3)c3ccccc3)C2)CC1,-29.9% (inactive),–
Nc1ccc(-c2ccc(Nc3cc(S(=O)(=O)O)c(N)c4c3C(=O)c3ccccc3C4=O)cc2)c(S(=O)(=O)O)c1,-1.65% [at 11.4 µM] (inactive),–
C[C@](N)(COP(=O)(O)O)C(=O)O,-21.4% (inactive),–
O=S(=O)(c1ccccc1)N1N=C(c2cccs2)CC1c1ccc(Br)cc1 (stereo not drawn),–,2 µM (active)
CC1(C)OC[C@@H]2O[C@H](n3cnc4c(N)nc(Cl)nc43)[C@@H](OS(C)(=O)=O)[C@@H]2O1,-4.98% [at 11.4 µM] (inactive),–
Cc1cccc(/C=N\Nc2cn[nH]c(=O)c2Cl)c1,–,15.8 µM (active)
CC(CC(=O)O)(CC(=O)O)c1ccccc1,0.682% [at 11.4 µM] (inactive),–
Clc1ccccc1-c1nc(-n2ccnc2)c2ccccc2n1,–,0.501 µM (active)
O=C1CSC2(CCN(CCCN3c4ccccc4Sc4ccc(Cl)cc43)CC2)N1,-14.4% [at 11.4 µM] (inactive),–
O=C(Cc1csc(Nc2nc(=S)[nH]c3ccccc23)n1)NCc1cccc(Cl)c1,–,1.78 µM (active)
CS(=O)(=O)Nc1cccc(-c2cc(NCc3ccccc3)ncn2)c1,–,15.8 µM (active)
O=c1nc2ccccc2c2n1C[C@H](CN1CCN(c3ccccc3)CC1)N2,-8.5% (inactive),–

SMILES,"activity, negative = inhibition",AC50
Cc1nc(-c2cccnc2)sc1C(=O)Nc1ccc(F)cc1F,–,15.8 µM (active)
CCOC(=O)CNc1c(-c2ccccc2)nc2ccc(Cl)cn12,21.3% (inactive),–
CC(=O)OC[C@@H]1O[C@@H](O/N=C2/C[C@@H](O)[C@@H](O)[C@@H]3[C@@H]4C(=O)N(C(C)(C)C)C(=O)[C@H]4CC[C@@H]23)[C@H](OC(C)=O)[C@H](OC(C)=O)[C@@H]1OC(C)=O,-3.46% [at 11.4 µM] (inactive),–
CCn1cc(C(=O)O)c(=O)c2cnc(N3CCNCC3)nc21,3.01% [at 25.6 µM] (inactive),–
O=C(NC1CCCCCC1)c1cccs1,–,14.1 µM (active)
COc1ccc(-n2c(=S)[nH]c3cc(C(=O)NCCCN4CCCC4=O)ccc3c2=O)cc1,-2.66% (inactive),–
CCOC(=O)N/N=C1/C[C@@H](O)[C@@H](O)[C@@H]2[C@@H]3C(=O)N(c4cccc(Oc5ccccc5)c4)C(=O)[C@H]3CC[C@@H]12,-28.7% [at 11.4 µM] (inactive),–
COc1ccc([N+](=O)[O-])cc1COc1ccc2c(-c3ccccc3)cc(=O)oc2c1,-22.6% (inactive),–
CC1(C)Cc2c(sc3c2C(=O)N(c2ccccc2)C2=NCCN23)CS1,-23.7% (inactive),–
O=C(Cn1cnc2ccccc2c1=O)Nc1nnc(SCc2ccccc2)s1,-5.34% (inactive),–
Cn1cc(-c2nc3cnc(N4CCNCC4)nc3n(CCc3ccccc3)c2=O)c2ccccc21,–,12.6 µM (active)
CC(C)n1nnnc1SCC(=O)NCCc1ccccc1,–,14.1 µM (active)
Nc1ccc(-c2sc(N)nc2-c2ccccc2)cc1,–,10 µM (active)
O=C(NCc1ccccc1Cl)c1cnccn1,–,1 µM (active)
C#CCSc1nc(Cc2ccc(Cl)cc2)nc2ccccc12,–,15.8 µM (active)
Cc1cc2c(cc1S(N)(=O)=O)S(=O)(=O)CCC2,-0.57% [at 25.6 µM] (inactive),–
C=CC[C@@H]1C=C[C@H](O/N=C(\C)CCN2CCCCc3nc(C)c(C)cc32)[C@H](CO)O1,–,3.98 µM (active)
Cc1onc(-c2c(F)cccc2Cl)c1C(=O)N[C@@H]1C(=O)N2[C@H]1SC(C)(C)[C@H]2C(=O)O,-13.2% [at 11.4 µM] (inactive),–
O=C(c1cc(C(F)(F)F)cc(C(F)(F)F)c1)N1CCC2(CC1)CN(c1ccccn1)C2,-15.9% (inactive),–
O=c1[nH]c(=S)c2[nH]c(=O)n(-c3ccccc3)c2[nH]1,-9.23% [at 11.4 µM] (inactive),–

# — PubChem BioAssay AID1851 (National Center for Advancing Translational Sciences (NCATS), 2009)
